This is an account of results in PubChem BioAssay (NCI).

This is part of a sample that, as a whole, favours compounds with a hit. Of some 83,000 tested, about 20% had one in any assay.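 48-hour exposure, single concentration, 96-well plates; percent growth endpoint where 0 means no net growth. Active: below 10.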 A number with no mark means an inactive call. Activity calls are given as the source filed them.

Holding throughout (experiment): NCI-60 one-dose screen, 48 h (100 = growth as untreated, 0 = no growth, -100 = all killed)
Settings in all cases: 10 µM unless noted

The subject of assay [1] is NCI-H23 lung.
The subject of assay [2] is NCI-H322M lung.
Assay [3] concerns HOP-62 NSCLC.
Assay [4] deals with NCI-H460 lung.
The test system of assay [5] is HOP-92 NSCLC.
Assay [6] concerns NCI-H522 lung.
Assay [7] concerns A549/ATCC NSCLC.
The subject of assay [8] is 786-0 renal.
Assay [9] relates to COLO 205 colon.
Assay [10] relates to DU-145 prostate.

For the molecule `COc1cc(/C=C2\CCC/C(=C\c3cc(CN4CCOCC4)c(O)c(OC)c3)C2=O)cc(CN2CCOCC2)c1O`, the growth was 21.4% in [1]; 46.4% in assay [2]; 46.6% in assay [3]; 11.6% in assay [4]; 36.8% in assay [5]; 34.4% in assay [6]. The growth in assay [7] was 35.8%; in assay [8], 57.8%; in assay [9] it was 45.2%; in [10] it was 14.9%.
In the case of `Cc1nc(Nc2ccccn2)sc1C(=O)/C=C/c1ccc(Cl)cc1`, the growth in assay [1] is 22.7%; in assay [2] it was 32.1%; in assay [3], 16.4%; in assay [4], 3.86% (active); in assay [5], 31.8%; in assay [6], -39.3% (active). The growth in assay [7] is 17.2%; in [8], 19.7%; in assay [9] it was -21.5% (active); in assay [10], 6.68% (active).
For the molecule `Cc1c(C(=O)OCCO)cc(-c2ccc(Cl)cc2)n1-c1ccc(Cl)cc1Cl`, the growth in assay [1] is 77.6%; in assay [2] it was 84.3%; in [3] it was 89.2%; in [4], 37.7%; in assay [5], 91.1%; in assay [6], 54.7%. Further, the growth in [7] is 47.6%; in [8], 94.1%; in [9], 108%; in assay [10], 62.9%.
Regarding `Oc1[nH]c2ccccc2c1N=Nc1nnc2n1N=C(c1ccccc1)CS2`, the growth in [1] is 70%; in assay [2], 104%; in [3], 46.1%; in assay [4], 83.3%; in assay [5] it was 64.7%; in assay [6] it was 43.6%. For the same molecule, the growth in assay [7] was 69.1%; in [8] it was 82%; in assay [9], 105%; in assay [10] it was 84.1%.
For the molecule `Cc1ccc2cc3c(N)c4c(C)ccc(C)c4nc3nc2c1`, the growth is 89.4% in assay [1]; 72.4% in assay [2]; 76.3% in assay [3]; 53% in assay [4]; 29.4% in assay [5]; -23.9% (active) in assay [6]. Further, the growth in assay [7] is 45.1%; in [8], 54.2%; in assay [9], -53.3% (active); in assay [10], 80.5%.
In the case of `O=C(Nc1ccsc1C(=O)NC1CCCCC1)c1ccc(F)cc1`, the growth is 100% in [1]; 116% in assay [2]; 103% in assay [3]; 98.3% in assay [4]; 71.1% in assay [5]; 108% in assay [6]. Besides, the growth is 103% in [7], 101% in assay [8], 104% in assay [9] and 119% in assay [10].
For the molecule `Cn1nc(C(F)(F)F)c(-c2ccc(Cl)c(C(F)(F)F)c2)c1-c1ccc(OCc2ccc(Cl)cc2)cc1O`, the growth was -6.46% (active) in assay [1]; 18.1% in assay [2]; 50.5% in assay [3]; 6.25% (active) in [4]; -22.4% (active) in assay [5]; -13.7% (active) in [6]. Besides, the growth in assay [7] is 12.8%; in [8], 28.4%; in assay [9], 24.5%; in assay [10], 19%.
As to `COc1ccc(/C=c2\sc3n(c2=O)NC2C(N=3)N(C)C(=O)N2C)cc1` (stereo not given), the growth in assay [1] was 96.6%; in assay [2] it was 92%; in [3] it was 101%; in assay [4] it was 108%; in assay [5] it was 100%; in [6] it was 86.6%. Moreover, the growth is 99.8% in [7], 97.7% in [8], 102% in assay [9] and 110% in assay [10].
As for `COc1cc2nc(-c3cccc4cccnc34)nc(NC3CCN(Cc4ccccc4)CC3)c2cc1OC`, the growth was -72.2% (active) in [1]; -71.3% (active) in [2]; -73.9% (active) in assay [3]; -73.6% (active) in assay [4]; -73.2% (active) in assay [5]; -52.1% (active) in assay [6]. In addition, the growth is -72.7% (active) in [7], -71.4% (active) in assay [8], -75.5% (active) in assay [9] and -93.6% (active) in assay [10].
Consider `O=C(Nc1ccc(-c2nc3cc4ccccc4cc3[nH]2)cc1)c1cccc(Br)c1`, for which the growth in assay [1] is 54.1%; in [2] it was 41.3%; in [3], 49.9%; in [4], 6.74% (active); in [5], 72.6%; in assay [6], 16.3%. For the same molecule, the growth is 27% in assay [7], 17.6% in [8], 34.6% in assay [9] and 46.4% in [10].
With `Cc1ccc(S(=O)c2ccc([N+](=O)[O-])c3nonc23)cc1` (stereo not given), the growth in assay [1] is 102%; in [2] it was 110%; in assay [3] it was 112%; in assay [4], 99.5%; in assay [5] it was 109%; in assay [6], -60.1% (active). Besides, the growth in [7] is 101%; in assay [8], 102%; in assay [9], -39.7% (active); in [10], 112%.
On to `O=C(NCCCN1CCC(N2CCCCC2)CC1)C1=Cc2cc(Br)ccc2OC1`, for which the growth in assay [1] is 56.2%; in assay [2] it was 69.2%; in [3], 87.9%; in assay [4] it was 13.8%; in [5], 80.7%; in [6], 31%. The growth in assay [7] is 49.1%; in assay [8], 53.5%; in assay [9], 46.1%; in assay [10], 68.7%.
On to `COc1ccc(C(=O)C2CC2c2ccc(Cl)cc2)cc1` (stereo not given), for which the growth in assay [1] is 95.1%; in assay [2] it was 82.7%; in assay [3], 115%; in [4], 94.2%; in [5], 92.7%; in [6] it was 68.2%. For the same molecule, the growth was 82.8% in assay [7], 89% in [8], 106% in assay [9] and 97.5% in assay [10].
On to `COc1cccc(C(=O)NC(c2ccc(C)cc2)c2cc(Cl)c3cccnc3c2O)c1` (stereo not given), for which the growth in assay [1] is 28.7%; in assay [2], 9.1% (active); in [3], 9.9% (active); in [4], 0.0612% (active); in assay [5], 31.8%; in assay [6], 9.38% (active). Also, the growth in assay [7] is 6.84% (active); in assay [8], 6.38% (active); in assay [9] it was 14.4%; in assay [10], 15.3%.
